The list is not random: actives were taken first. Their share in the collection is about 5.7%.
FAS TE block: blocks the thioesterase domain of human fatty acid synthase; 360,000 compounds, 0.67% hits; P49327; AID 602261; inhibition, % at 15 µM; recombinant FAS-TE, OMFH fluorogenic substrate, fluorescence endpoint;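 active = compounds whose normalised, plate-corrected inhibition of enzyme fluorescence in the single-dose primary screen is 50% or more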
MPTP block: inhibitors of mitochondrial permeability transition pore | isolated mouse mitochondria, Ca2+ swelling absorbance, 30 min | inhibition, % at 10 µM | 360,000 compounds, 1.4% hits | AID 602449;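 active = inhibition of 50% or more, scaled per plate between neutral and stimulator controls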
rCAG binder: r(CAG) repeat RNA binding | AID 651821 | inhibition, % at 3 µM | TO-PRO-1 dye displacement fluorescence | 370,000 compounds, 1.3% hits;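 active = inhibition above the plate cutoff, the mean of all test compounds on that plate plus 3 SD, cut at about 35% in these data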;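 note: higher means more dye released from RNA so lower well fluorescence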
Myeloid diff MLP: promotes myeloid progenitor differentiation. ER-HoxA9 myeloid progenitors, lysozyme-GFP differentiation, flow cytometry. calls only at 10 µM. 360,000 compounds, 1% hits. AID 624256;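 active = normalized GFP-positive differentiation at or above the plate's own cutoff, the solvent-only control mean plus 3 SD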;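 note: cells exposed to compound for four days before flow analysis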
GRIN3A LBD mod: modulators (binders) of human NR3A ligand-binding domain | AID 1259313 | 340,000 compounds, 2.5% hits | Tm shift relative to glycine control, % at 25 µM | NR3A LBD differential scanning fluorimetry, Tm shift; 0% = protein alone, 100% = glycine-bound protein;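 active = melting temperature shift of at least 10% of the positive control shift, at one fixed dose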
FAS-TE conf: confirmation of human fatty acid synthase thioesterase inhibitors; shares compounds with FAS TE block; recombinant FAS-TE, OMFH fluorogenic substrate, fluorescence; inhibition, % at 15 µM; 2,300 compounds, 45% hits; AID 624325;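 active = compounds inhibiting the enzyme by at least 50% at 15 µM in any one of the replicates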
MPTP counter: mitochondrial membrane potential, counter-screen | shares compounds with MPTP block | isolated mitochondria, Rhodamine 123 fluorescence | inhibition, % at 10 µM | 5,000 compounds, 78% hits | AID 624504; in the data active = inhibition above about 22%
MPTP swell DR: MPTP inhibition, dose response swelling confirmation; 780 compounds, 58% hits; IC50, µM; shares compounds with MPTP block; isolated mitochondria swelling, absorbance; AID 651561; in the data active = IC50 below about 20 µM
MPTP cs DR: counter-screen for mitochondrial permeability transition pore inhibitors, dose response | 780 compounds, 49% hits | isolated mitochondria counterscreen, fluorescence read-out | shares compounds with MPTP block | IC50, µM | AID 651564; in the data active = IC50 below about 80 µM
Myeloid diff: myeloid differentiation induction; shares compounds with Myeloid diff MLP; ER-HoxA9 myeloid progenitors, GFP/Mac1 double-positive flow; calls only; 2,300 compounds, 2% hits; AID 651706;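 active = share of green or green-and-red cells above 9 and 9% in run 1 or 4 and 3% in run 2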
GFP autofluor: flagged as fluorescent in myeloid differentiation counter-screen | fluorescence response, % (no concentration beside the values) | 2,300 compounds, 7.4% hits | ER-HoxA9 myeloid progenitors, no estrogen, GFP autofluorescence flow cytometry; vehicle wells 0%, positive control 100% | shares compounds with Myeloid diff MLP;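 active = over 5% cells positive for green fluorescent reporter, or over 2% positive for both it and APC stain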
Of the large screens only hits and unclear results are named; the others gave an inactive call (follow-up assays come after a bar, where shown).

CC(=O)Nc1ccc(-c2ccc(NC(C)=O)cc2)cc1	none
CCCCNC(=O)CCC(=O)Nc1ccc2nc(N3CCC(C)CC3)cc(C)c2c1	FAS TE block 59.5 | FAS-TE conf inactive | Myeloid diff inactive | GFP autofluor inactive
Cc1ccc(CN2CCCCC(NC(=O)Cc3cccs3)C2=O)cc1 (stereo not drawn)	none (no result: FAS TE block, MPTP block, Myeloid diff MLP, GRIN3A LBD mod)
COC(=O)c1ccccc1NC(=O)c1nc2nc(C)cc(C)n2n1	none | Myeloid diff inactive | GFP autofluor inactive
Cc1nn(CCc2nn[nH]n2)c2nc(-c3ccc(C4CCCCC4)cc3)cc(C(F)(F)F)c12	FAS TE block 69.2, MPTP block 59.1, Myeloid diff MLP active | FAS-TE conf inactive | MPTP counter 25.6
Cc1cc(C(=O)Nc2cccc(C(=O)O)c2)c(C)o1	none
COc1ccc2c(c1)C(=O)N1[C@H]3c4cc(C)ccc4OC[C@@H]3[C@H](c3ccccc3)[C@]1(C)C(=O)N2	FAS TE block 73.3, Myeloid diff MLP active | FAS-TE conf inactive | Myeloid diff inactive | GFP autofluor inactive
COC(=O)c1cc2c(c3c4cc(C)ccc4n(S(=O)(=O)c4ccc(C)cc4)c13)C(=O)N(Cc1ccc(C(F)(F)F)cc1)C2	none (no result: FAS TE block, MPTP block, Myeloid diff MLP, GRIN3A LBD mod)
O=C(/C=C/c1cccc([N+](=O)[O-])c1)NCCSCc1ccc(Cl)cc1	FAS TE block 54.4, MPTP block 51.4 | FAS-TE conf 50.8 | MPTP counter 64.0
COc1ccccc1Cc1c(-c2ccc(C#N)cc2)nc2ccc(C)cn12	none (no result: GRIN3A LBD mod)
COc1ccccc1N1CN(S(=O)(=O)c2ccc(C)cc2)c2nc3ccccc3nc21	FAS TE block 57.4 | FAS-TE conf inactive
CCCN1CCCCC(NC(=O)c2ccc(Cl)cc2Cl)C1=O (stereo not drawn)	none (no result: FAS TE block, MPTP block, Myeloid diff MLP, GRIN3A LBD mod)
O=C(Nc1ccc(F)cc1)N(Cc1cccs1)Cc1cc2cc3c(cc2[nH]c1=O)OCO3	FAS TE block 55.1 | FAS-TE conf inactive
N#CCCSc1nc(N2CCOCC2)c2c(c1C#N)CCCC2	FAS TE block 55.1 | FAS-TE conf 62.1 | Myeloid diff inactive | GFP autofluor inactive
COC(=O)c1ccc(OCc2nn[nH]n2)cc1	none
CC1=CC(=C(C#N)C#N)c2ccccc2N1C	FAS TE block 61.1 | FAS-TE conf inactive | Myeloid diff inactive | GFP autofluor inactive
NC(=S)n1[nH]c(-c2ccc([N+](=O)[O-])cc2)c(N=Nc2ccc(Cl)cc2)c1=O	FAS TE block 66.1, MPTP block 105.8, GRIN3A LBD mod 27.8 (no result: rCAG binder) | FAS-TE conf 39.7 | MPTP counter 93.0
O=c1cc(-c2ccc(O)cc2)oc2c(O)c(O)c(O)c(O)c12	none | Myeloid diff inactive | GFP autofluor inactive
CCC(C)c1ccc2oc(-c3ccc(NC(=O)Cn4cnc5c(=O)n(C)c(=O)n(C)c54)cc3)nc2c1 (stereo not drawn)	FAS TE block 72.9, MPTP block 84.1, GRIN3A LBD mod 23.1 | FAS-TE conf inactive | MPTP counter inactive | MPTP swell DR inactive | MPTP cs DR 41.4
N#Cc1cc(C(=O)c2cc(Cl)ccc2O)cn(-c2ccccc2)c1=O	none
O=C(NCc1ccccn1)c1cc(-c2ccccc2)nc2ccccc12	none
